We go through eight compounds from PubChem BioAssay (Tox21).

Values without a mark were called inactive. Results filed as inconclusive are left out. Calls of active or inactive are those of the source. Unless noted, the call rests on the fitted dose curve; in most records, active means well fitted curve in the direction sought with a large enough effect in the repeat runs; inconclusive means weak or mixed curves; inactive means no such curve, though single readings can be large; an effect the other way counts as inactive or inconclusive.

Assay [1] addresses Thyrotropin receptor (Homo sapiens) (UniProt P16473). Kind of assay: qHTS assay to identify small molecule agonists of the thyroid stimulating hormone receptor (TSHR) signaling pathway (AID 1224843; calls by dose curve; further: nearly all actives have a fitted effect of over 45% in size). The method, boiled down:
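TSHR-expressing HEK293 cells (800 per well) were exposed to compounds for 30 min at room temperature. cAMP was then detected by HTRF competition with cAMP-d2 and anti-cAMP cryptate, read after 1 h at room temperature. Fifteen concentrations, triplicate.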
(In general: In qHTS, concentration-response curves come from the screen itself.)

Assay [2] can be described thus: qHTS assay to identify small molecule agonists of the hypoxia (HIF-1) signaling pathway - cell viability counter screen (AID 1224844; calls by dose curve; further: nearly all actives have a fitted effect of over 50% in size). A digest of the protocol: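 Cells (HRE-bla ME-180, 2,000 per well) sat 5 hrs at 37C, got compound for 17 hrs, were read for CCF4-AM FRET, and were finally lysed with CellTiter-Glo for a 30 min room-temperature luminescence read.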

A short description of assay [3]: qHTS assay to identify small molecule agonists of the hypoxia (HIF-1) signaling pathway (AID 1224846; active means well fitted activation curve with a large enough effect in the signal ratio in the repeat runs, not every such curve was filed as active; the % refers to the signal ratio). The method, boiled down: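 A low-serum medium (0.5% dialyzed FBS) holding 2,000 HRE-bla ME-180 cells per well is preincubated for 5 hrs, dosed with compounds by pintool, and kept a further 17 hrs at 37C, 5% CO2 before CCF4-AM FRET detection of beta-lactamase.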

A short description of assay [4]: qHTS assay to identify small molecule antagonists of the estrogen related receptor (ERR) signaling pathway from Tox21 library (AID 1224848). Further: nearly all actives have a fitted effect of over 50% in size. Further: potency means the concentration at half of the fitted maximal effect. A digest of the protocol: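 Cells: ERR line, 2,000/well; 6 h preincubation 37 C/5% CO2. Cpd in DMSO via pin tool; 18 h, 37 C. ONE-Glo, 30 min RT, luminescence.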
Assay [5] in a line: qHTS RealTime-Glo MT Cell Viability Assay in HEK293 cells - 32 hour (AID 1224868). Further: nearly all actives have a fitted effect of over 50% in size. Further: potency means the concentration at half of the fitted maximal effect. The method, boiled down:
(§1)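 Nonlytic real-time viability readout: viable cells convert prosubstrate to NanoLuc substrate, giving luminescence proportional to live cell number. HEK293, 600 cells/well, compound added after 5 h, continuous culture at 37 C.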

Assay [6] can be described thus: qHTS RealTime-Glo MT Cell Viability Assay in HepG2 cells - 40 hour (AID 1224870). Further: nearly all actives have a fitted effect of over 50% in size. A digest of the protocol:
(§2)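 HepG2 cells mixed with RealTime-Glo MT reagents (NanoLuc plus cell-permeant prosubstrate) were seeded at 600 cells/well, incubated 5 h at 37 C/5% CO2, then pinned with compounds in DMSO; nonlytic luminescence tracked viability during 40 h treatment.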

Assay [7] in a line: A CellTox Green Cytotoxicity Assay to monitor cytotoxicity in HEK293 cells - 40 hour (AID 1224871). Further: nearly all actives have a fitted effect of over 45% in size. The method, boiled down: (§3)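 Fluorescence intensity, read at 0, 8, 16, 24, 32 and 40 h of compound treatment, reflected dye binding to DNA of dead HEK293 cells; compounds (23 nL, DMSO) were added 5 h after plating cells with reagent.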
Assay [8] can be described thus: qHTS RealTime-Glo MT Cell Viability Assay in HEK293 cells - 16 hour (AID 1224872). Further: nearly all actives have a fitted effect of over 50% in size. Further: potency means the concentration at half of the fitted maximal effect. The method, boiled down:
as §1

Assay [9] is described as follows: qHTS RealTime-Glo MT Cell Viability Assay in HEK293 cells - 40 hour (AID 1224874). Further: nearly all actives have a fitted effect of over 50% in size. Further: potency means the concentration at half of the fitted maximal effect. The conditions noted are these: RealTime-Glo luminescence; max response: hits give low values. The method, boiled down:
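Viable HEK293 cells reduce a cell-permeant prosubstrate; the product diffuses out and is consumed by NanoLuc in the medium to give light. Compounds went in after a 5 h incubation and plates were read over the treatment course.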

Assay [10] can be described thus: A CellTox Green Cytotoxicity Assay to monitor cytotoxicity in HEK293 cells - 24 hour (AID 1224875). Further: nearly all actives have a fitted effect of over 45% in size. A digest of the protocol: as §3
The nature of assay [11]: A CellTox Green Cytotoxicity Assay to monitor cytotoxicity in HepG2 cells - 16 hour (AID 1224876). Further: nearly all actives have a fitted effect of over 45% in size. The method, boiled down:
(§4)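 Using 1536-well format, dye-containing HepG2 suspension was seeded, allowed 5 h at 37 C/5% CO2, dosed by pintool with compounds, positive and negative controls, and imaged for fluorescence across 40 h.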

Assay [12] in a line: A CellTox Green Cytotoxicity Assay to monitor cytotoxicity in HepG2 cells - 24 hour (AID 1224878). Further: nearly all actives have a fitted effect of over 45% in size. Further: potency means the concentration at half of the fitted maximal effect. A digest of the protocol:
as §4

Assay [13] is described as follows: qHTS assay to identify small molecule agonists of H2AX - cell viability counter screen (AID 1224847; calls by dose curve; further: nearly all actives have a fitted effect of over 30% in size; further: potency means the concentration at half of the fitted maximal effect). A digest of the protocol:
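CHO-K1 cells plated overnight at 37C, then exposed 3 h at 37C to compounds at 15 concentrations (0.76% DMSO final). Viability by CellTiter-Glo luminescence after 30 min at room temperature.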

The nature of assay [14]: qHTS RealTime-Glo MT Cell Viability Assay in HepG2 cells - 24 hour (AID 1224867). Further: nearly all actives have a fitted effect of over 50% in size. A digest of the protocol: (§5)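 Luminescence read-out: viable HepG2 cells reduce a prosubstrate to a NanoLuc substrate, giving a signal proportional to live cell number. Reads taken at 0, 8, 16, 24, 32 and 40 h of compound exposure at 37 C.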
Assay [15] can be described thus: qHTS RealTime-Glo MT Cell Viability Assay in HepG2 cells - 8 hour (AID 1224873). Further: nearly all actives have a fitted effect of over 55% in size. A digest of the protocol: as §2
Assay [16] can be described thus: qHTS RealTime-Glo MT Cell Viability Assay in HepG2 cells - 32 hour (AID 1224877). Further: nearly all actives have a fitted effect of over 55% in size. Further: potency means the concentration at half of the fitted maximal effect. The method, boiled down:
as §5

A short description of assay [17]: A CellTox Green Cytotoxicity Assay to monitor cytotoxicity in HEK293 cells - 0 hour (AID 1224869). Further: nearly all actives have a fitted effect of over 50% in size. The method, boiled down:
as §3

A short description of assay [18]: A CellTox Green Cytotoxicity Assay to monitor cytotoxicity in HepG2 cells - 40 hour (AID 1224879). Further: nearly all actives have a fitted effect of over 40% in size. Further: potency means the concentration at half of the fitted maximal effect. The method, boiled down: as §4
Assay [19] in a line: qHTS assay to identify small molecule agonists of the estrogen related receptor (ERR) signaling pathway from Tox21 library (AID 1224849; calls by dose curve; further: nearly all actives have a fitted effect of over 15% in size). The conditions noted are these: ERR reporter cell line, ONE-Glo luciferase, 18 h; at 92.4 µM (top of the series) unless noted. A digest of the protocol:
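Screening used an NTP-provided ERR luciferase cell line. Compounds in DMSO were added 6 h after seeding and left 18 h at 37 C before a 30 min ONE-Glo step and luminescence reading.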

The nature of assay [20]: qHTS assay to identify small molecule agonists of H2AX (AID 1224845; active means well fitted activation curve with a large enough effect in the signal ratio in the repeat runs, not every such curve was filed as active; the % refers to the signal ratio). The method, boiled down:
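Wild-type CHO-K1 cells plated overnight, then exposed 3 hr at 37C to compounds at 15 concentrations (0.76% DMSO). Lysed, then HTRF anti-pH2AX(S139)-cryptate/anti-H2AX-d2 detection after 24 hr at room temperature; emissions 665 and 620 nm.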
On the % scale 0 is the no-effect control and ±100 the full control effect.

Chain of Thyrotropin receptor (Homo sapiens) (P16473 whole entry, looked up): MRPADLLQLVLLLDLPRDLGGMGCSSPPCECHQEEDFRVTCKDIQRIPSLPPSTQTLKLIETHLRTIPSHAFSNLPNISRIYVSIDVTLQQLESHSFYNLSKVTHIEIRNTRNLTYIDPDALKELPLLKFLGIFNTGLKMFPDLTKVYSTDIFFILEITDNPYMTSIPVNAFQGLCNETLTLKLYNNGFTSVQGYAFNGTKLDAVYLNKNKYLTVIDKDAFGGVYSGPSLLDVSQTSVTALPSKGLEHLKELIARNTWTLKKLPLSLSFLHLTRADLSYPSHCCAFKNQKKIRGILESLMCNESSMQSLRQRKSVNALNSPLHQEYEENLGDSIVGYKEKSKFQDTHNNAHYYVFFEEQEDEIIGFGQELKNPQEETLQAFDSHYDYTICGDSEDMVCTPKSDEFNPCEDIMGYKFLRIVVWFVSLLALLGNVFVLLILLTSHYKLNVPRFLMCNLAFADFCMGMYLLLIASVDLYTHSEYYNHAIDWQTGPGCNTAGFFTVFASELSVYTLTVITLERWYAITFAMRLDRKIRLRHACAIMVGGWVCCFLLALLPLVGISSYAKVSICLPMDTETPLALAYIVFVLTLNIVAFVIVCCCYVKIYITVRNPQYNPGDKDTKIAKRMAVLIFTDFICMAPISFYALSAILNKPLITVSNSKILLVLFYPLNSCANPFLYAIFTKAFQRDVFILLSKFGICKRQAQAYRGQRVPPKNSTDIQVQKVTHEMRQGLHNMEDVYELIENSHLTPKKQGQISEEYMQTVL

In the case of `Cc1nccn1-c1ccc(Sc2cccc(C3(C(N)=O)CCOCC3)c2)cc1`, the Potency result in assay [1], in [2], in [6], in [7], in [10] and in [11] was “inactive” each time. Moreover, in assay [12], the Potency result was “inactive”. The outcome in assay [3] was inactive. The Potency is 1.37 µM (active) in assay [4], 1.38 µM (active) in [5], 1.38 µM (active) in [8] and 1.23 µM (active) in assay [9].

Take `CCC(C)(C)C1CCC(O)CC1` (configuration not stated): the Potency entry in assay [1], in assay [2], in assay [13], in assay [14], in assay [5] and in assay [6] was “inactive” throughout. Besides, the Potency result in assay [7], in assay [8], in assay [15], in [10] and in [16] was “inactive” each time. Moreover, in assay [3], the compound was classed as inactive. In addition, the max response in assay [9] was 3.32%.

Take `Fc1ccccc1[C@@H](F)COC1CCC(Nc2ncnc3[nH]ncc23)CC1` (some centres not stated): the Potency result in assay [1], in assay [2], in assay [14], in assay [17], in assay [6] and in assay [15] was “inactive” in each case. Besides, the Potency result in [10], in assay [11], in assay [16], in assay [12] and in assay [18] was “inactive” in each case. In addition, the call in assay [3] was inactive. The Potency was 101 µM (active) in assay [13], 21.9 µM (active) in [5] and 24.5 µM (active) in assay [9].

Turning to `OCC1CC=CCC1` (configuration not stated), the Potency entry in assay [1], in assay [2], in [13], in [14], in assay [5] and in [17] was “inactive” each time. In addition, the Potency result in [6], in assay [7], in assay [8], in assay [15], in assay [10] and in [11] was “inactive” throughout. Besides, the Potency entry in assay [16], in assay [12] and in assay [18] was “inactive” each time. Further, the call in [3] was inactive. Also, the max response in [9] was -1.94%.

In the case of `CC(C)c1nnc2ccc(-c3ocnc3-c3cc(F)ccc3F)cn12`, the Potency result in [1], in [2], in assay [14], in [17], in [6] and in assay [7] was “inactive” throughout. For the same compound, the Potency entry in assay [15], in [11], in assay [16], in [12] and in assay [18] was “inactive” each time. Moreover, in assay [3], the call was inactive. Also, the Potency in [5] was 21.9 µM (active); in assay [8], 17.4 µM (active); in assay [9] it was 19.5 µM (active).

Regarding `O=C(O)Cc1ccc(-c2ccccc2)cc1`, the Potency entry in assay [1], in assay [2], in [13], in assay [4], in [14] and in assay [5] was “inactive” each time. The Potency result in assay [17], in assay [6], in [7], in [8], in [15] and in [10] was “inactive” in each case. Besides, the Potency result in assay [11], in assay [16], in assay [12] and in [18] was “inactive” each time. The activity change, positive = activation in assay [19] is 1.1% [at 42.5 µM]. For the same compound, the max response in [9] is 10.5%.

As for `Cc1ccc(S)cc1`, the Potency result in assay [1], in [2], in assay [13], in [14], in [5] and in assay [6] was “inactive” each time. Moreover, the Potency entry in [7], in assay [8], in [15], in assay [11] and in assay [16] was “inactive” each time. Also, the compound was called inactive in assay [3]. For the same compound, the max response in assay [9] is 4.48%. Also, the Potency in assay [12] and in assay [18] was 17.4 µM (active) throughout.

As for `CN(C)CCOC1=Cc2ccccc2Sc2ccc(Cl)cc21`, the Potency entry in assay [1], in assay [20], in assay [13], in assay [5], in assay [17] and in [8] was “inactive” each time. In addition, the outcome in assay [3] was inactive. The activity change, positive = activation in assay [19] was -11.9% [at 42.5 µM]. Besides, the max response in assay [9] is -22.7%. For the same compound, the Potency was 21.3 µM (active) in assay [16], 23.9 µM (active) in assay [12] and 23.9 µM (active) in assay [18].
